# Compounds with a hit are over-represented: about 2.9% of the library has one in this group of screens.
# Exocytosis inh = blocks lytic granule exocytosis. AID 651702. TALL-104 LAMP-1 surface exposure, flow cytometry; cells stimulated with thapsigargin and PMA. 360,000 compounds, 0.66% hits. inhibition, % at 10 µM;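 active = inhibition above about 55%, limit read from the data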
# B2AR ag = activates human beta-2 adrenergic receptor causing internalization. 340,000 compounds, 0.43% hits. Am2.2-beta2AR cells, FAP receptor internalization, flow cytometry. response, % (no concentration beside the values). AID 504454. P07550;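 active = response above a set limit, near 3 SD of response in nonfluorescent compounds, cut at about 42% in these data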
# PP1 inh = blocks human PP1-alpha phosphatase, a PP5 counter-screen | P62136 | purified PP1alpha, OMFP fluorescence | inhibition, % at 6.7 µM | 320,000 compounds, 0.9% hits | AID 2235;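 active = inhibition above the mean inhibition of all tested compounds plus 3 SD, computed separately for each screening campaign, cut at about 15% in these data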
# NadD inh = blocks S. aureus nicotinate mononucleotide adenylyltransferase | 360,000 compounds, 0.78% hits | AID 602399 | inhibition, % at 20 µM | purified NadD enzyme, colorimetric absorbance read-out; in the data active = inhibition above about 26%
# GRK2 aptamer HTS = inhibitors of human GRK2 displacing RNA aptamer. P25098. 330,000 compounds, 0.59% hits. bead flow cytometry, FAM-aptamer displacement from GRK2. inhibition of aptamer binding, % at 10 µM;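 active = inhibition of aptamer binding above 40%, roughly 3 SD of noise, on plates passing a quality check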;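 note: median bead fluorescence of bound FAM aptamer so fluorescent compounds give negative values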
# Target sequence (P25098 whole entry, looked up): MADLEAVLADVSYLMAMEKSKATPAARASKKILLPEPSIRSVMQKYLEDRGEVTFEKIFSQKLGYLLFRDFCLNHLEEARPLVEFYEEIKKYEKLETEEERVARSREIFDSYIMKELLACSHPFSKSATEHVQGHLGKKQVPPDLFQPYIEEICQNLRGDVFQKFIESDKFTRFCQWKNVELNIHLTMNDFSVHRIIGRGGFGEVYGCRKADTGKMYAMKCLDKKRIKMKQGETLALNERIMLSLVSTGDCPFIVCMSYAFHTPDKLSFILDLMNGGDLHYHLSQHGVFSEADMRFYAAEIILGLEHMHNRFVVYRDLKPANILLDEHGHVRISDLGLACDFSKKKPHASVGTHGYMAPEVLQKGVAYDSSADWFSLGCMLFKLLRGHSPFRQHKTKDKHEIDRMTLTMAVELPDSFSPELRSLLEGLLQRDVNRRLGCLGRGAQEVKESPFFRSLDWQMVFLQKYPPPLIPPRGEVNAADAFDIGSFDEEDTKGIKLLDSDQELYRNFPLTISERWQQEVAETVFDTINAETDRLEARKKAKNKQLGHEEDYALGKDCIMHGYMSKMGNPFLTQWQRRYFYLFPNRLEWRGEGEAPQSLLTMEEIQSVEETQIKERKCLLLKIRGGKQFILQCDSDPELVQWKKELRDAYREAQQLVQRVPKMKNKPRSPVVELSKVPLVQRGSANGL
# GRK2 CP1 = confirmation of human GRK2 inhibitors displacing RNA aptamer. 2,000 compounds, 4% hits. shares compounds with GRK2 aptamer HTS. bead-bound GRK2, FAM-aptamer displacement, flow cytometry. aptamer displacement, % at 10 µM;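 active = aptamer displacement above 40%, near three times the noise of non-fluorescent compounds, on plates passing quality checks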;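 note: negative values mostly reflect intrinsic compound fluorescence rather than true enhancement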
# Aptamer quench 1 = fluorescent aptamer quenching in GRK2 counter-screen dose response; fluorescence change (kMESF span), kMESF (concentration not given with the values); Fluorescent RNA aptamer beads, flow cytometry; stronger effect = higher value; 110 tested, under 10 active; shares compounds with GRK2 aptamer HTS; AID 504521;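 active = compounds whose bead fluorescence drops by more than 37 kMESF across the dose range, marking them as dye quenchers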
# FAM quench CP1 = counter-screen for GRK2 aptamer inhibitors: fluorescent aptamer quenchers. shares compounds with GRK2 aptamer HTS. Carboxyfluorescein RNA aptamer on beads, flow cytometry quenching; stronger effect = lower value. 2,000 tested, under 10 active. fluorescence response (% of DMSO), % at 10 µM;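 active = compounds that quench the bead-bound fluorescent RNA probe, cutting fluorescence to under half of the solvent control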;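 note: counterscreen run without GRK2 so only probe quenching by compound is measured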
# GRK2 confirm 2 = human GRK2 inhibition confirmation, cherry pick 2. bead-bound GRK2, FAM-aptamer displacement, flow cytometry. shares compounds with GRK2 aptamer HTS. 360 tested, under 10 active. inhibition of aptamer binding, % at 10 µM;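 active = inhibition of aptamer binding above 40%, about triple the noise seen with nonglowing compounds, on plates passing quality control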;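 note: negative values mostly come from compounds that fluoresce themselves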
# FAM quench CP2 = aptamer fluorescence quenching in GRK2 counter-screen; AID 588494; carboxyfluorescein RNA aptamer beads, flow cytometry quenching; stronger effect = lower value; fluorescence response vs DMSO, % at 10 µM; 360 tested, under 10 active; shares compounds with GRK2 aptamer HTS;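 active = response vs DMSO under 50%, meaning signal dropped by over half, treated as fluorescence quencher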;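 note: labelled aptamer on streptavidin beads without GRK2 as a quench counter-screen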
# A number is an active result; – = inactive; · = not tested or not shown.
SMILES,Exocytosis inh,B2AR ag,PP1 inh,NadD inh,GRK2 aptamer HTS,GRK2 CP1,FAM quench CP1,others
Cc1ccc(NC(=O)COC(=O)C2(CC(=O)NC(C)(C)C)CCCC2)cc1C,–,–,·,–,–,–,–,
CCN(CC)CCNc1nc2c(c(=O)[nH]c(=O)n2C)n1CC(O)COc1ccc(Cl)cc1Cl (configuration not stated),–,–,–,–,–,·,·,
O=C(NC1CC1)c1cc(=S)[nH]c2ccccc12,–,–,·,–,–,–,–,
Cn1c(CNC(=O)c2ccco2)nnc1SCC(=O)Nc1ccccc1Cl,–,–,–,–,–,·,·,
Cc1ccn2c(CNCC3OCCc4ccccc43)c(C(=O)N3CCCCCC3)nc2c1 (configuration not stated),–,–,–,–,–,–,–,
Cc1nnc(SCC(=O)NC(=O)Nc2ccc3c(c2)OCCO3)n1N,–,–,–,–,46.0,–,–,
Cc1ccc(S(=O)(=O)Nc2cc(Cl)c(O)c3ncccc23)cc1,–,–,–,–,55.0,·,·,GRK2 confirm 2=–;FAM quench CP2=–
Cc1cccc(NC(=O)CN2C(=O)N/C(=C/c3cc(C)n(-c4cccnc4)c3C)C2=O)c1,–,–,–,–,–,·,·,
Brc1cc2c(cc1C1Nc3ccccc3C3C=CCC31)OCO2 (configuration not stated),–,–,–,–,–,·,·,
Cc1cccc(NC(=O)COC(=O)c2ccc(S(=O)(=O)N3CCCCCC3)cc2)c1,–,–,·,–,·,–,–,
CC12CCC(=O)N1c1c(sc3nc(N4CCOCC4)c4c(c13)CCCC4)C(=O)N2 (configuration not stated),–,–,–,–,45,–,–,
COc1cccc(C2c3[nH]c4ccccc4c3C[C@H]3C(=O)N(C4CCN(Cc5ccccc5)CC4)CC(=O)N23)c1 (some centres not stated),–,–,–,–,–,–,–,
COc1cccc(N=C2CC(C)(C)CC(=O)/C2=C(/O)c2ccccc2)c1,–,–,–,–,95.0,–,–,
COCCCNC(=O)NC(=O)c1ccccc1,–,–,–,–,76.0,·,·,GRK2 confirm 2=–;FAM quench CP2=–
O=C1/C(=C/c2ccccn2)SC(=S)N1c1ccc(O)cc1,–,–,–,–,–,·,·,
O=C(CSc1nc2ccccc2[nH]1)Nc1ccc2c(c1)OCCO2,–,–,–,–,–,·,·,GRK2 confirm 2=–;FAM quench CP2=–
O=C(CSCc1nc2scc(-c3cccs3)c2c(=O)[nH]1)Nc1ccccn1,–,–,–,–,–,·,·,
Cc1ccccc1-c1ccccc1CN1[C@@H](C(C)C)COCCS1(=O)=O,–,–,·,–,–,·,·,
O=C(Nc1ccc(C(=O)N2CCOCC2)cc1)c1cnn2c(C(F)F)cc(-c3ccccc3)nc12,–,–,–,–,–,·,·,
O=C(Nc1ccccc1F)Nc1ccc([N+](=O)[O-])cc1Cl,–,–,–,–,–,·,·,
O=C(Cn1c(COc2ccccc2)nc2ccccc21)Nc1cccc(Cl)c1,–,–,–,–,100.0,·,·,GRK2 confirm 2=–;FAM quench CP2=–
O=C1C2C(c3cccc(/C=C/c4ccccc4)c3)CC=CC2C(c2ccc(C(F)(F)F)cc2)N1Cc1ccccc1 (configuration not stated),–,–,–,–,–,–,–,
O=c1c2c3c(sc2nc(NCCO)n1CCc1ccccc1)CCCCC3,–,–,–,–,90,–,–,
O=C(CCS(=O)(=O)c1ccc(Br)s1)N1CCc2ccccc21,–,–,–,–,–,–,–,Aptamer quench 1=–
COc1ccc2nc(NC(=O)CSc3nnnn3C3CCCCC3)sc2c1,–,–,–,–,51.0,–,–,
SMILES,Exocytosis inh,B2AR ag,PP1 inh,NadD inh,GRK2 aptamer HTS,GRK2 CP1,FAM quench CP1,others
O=S(=O)(NCC1CCN(Cc2ccccc2)CC1)c1ccccc1C(F)(F)F,–,–,–,–,–,·,·,
Cc1ccc(S(=O)(=O)N2CCOCC2)cc1NC(=O)COC(=O)c1ccc2c(c1)OCO2,–,–,–,–,100,–,–,
O=C(Cn1c(=O)c2cccn2c2ccc(F)cc21)NCCCN1CCN(c2ccccc2F)CC1,–,–,–,–,–,–,–,
NC(=O)Cc1ccc(C(=O)c2ccccc2F)s1,–,–,–,–,–,–,–,
NS(=O)(=O)c1ccc(CNC(=O)c2ccc(S(=O)(=O)NCc3ccco3)cc2)cc1,–,–,–,–,–,·,·,
O=C(Cn1cc(C(=O)c2cccs2)c2ccccc21)NCc1ccc2c(c1)OCO2,–,–,–,–,69.0,–,–,
O=c1c2ccccc2sn1-c1cc(S(=O)(=O)N2CCOCC2)ccc1N1CCCC1,–,–,–,–,–,·,·,
Cc1ccc(OCCSc2cc(C)nc(N)n2)cc1,–,–,–,–,84.0,–,–,
CCC(=O)Nc1cccc(-c2cc3ccccc3oc2=O)c1,–,–,–,–,96.0,–,–,
CCCN(C(=O)c1cn(C)c(=O)c2ccccc12)c1ccccc1C,–,–,–,–,–,–,–,
Cc1ccn(C(=O)c2ccc(NC(=O)C3CC3)cc2)n1,–,–,–,–,–,·,·,
COc1ccc(/C=N\NS(=O)(=O)c2ccc(Cl)cc2)cc1COc1ccccc1[N+](=O)[O-],–,–,–,–,–,·,·,
O=C(c1cccc2ccccc12)C1CCCN(C(=O)c2ccc(N3CCOCC3)cc2)C1 (configuration not stated),–,–,–,–,–,–,–,
CN(Cc1ccccc1)C(=O)c1[nH]cnc1C(=O)Nc1cccc(Cl)c1,–,–,–,–,–,–,–,
COc1ccccc1C1c2[nH]c3ccccc3c2C[C@H]2C(=O)N(C3CCN(Cc4ccccc4)CC3)CC(=O)N12 (some centres not stated),–,–,–,–,–,–,–,
NC(=NCCc1ccccc1)c1cccc([N+](=O)[O-])c1,–,–,–,–,–,·,·,
O=Cc1ccc(-c2nc3ccccc3s2)o1,–,–,–,–,–,·,·,
Cn1c(N)c(C(=O)CSc2nc(C3CC3)n(-c3ccccc3)n2)c(=O)n(C)c1=O,–,–,–,–,–,·,·,
O=C(C1CCCO1)N1CCN(C(=S)Nc2ccc(Br)cc2)CC1 (configuration not stated),–,–,–,–,–,·,·,
